# Test results published in ChEMBL document CHEMBL3988442, “University of Dundee, Small-Polar-MMV Screening Library” (2021).
# For some assays here: Potency and affinity values are given separately.
# What was measured:
# Set-up in all cases: scale not given: direction of the effect not stated beside the values
# [1] = target: Protein translocase subunit SecA (Escherichia coli (strain K12)) (UniProt P10408); test: Assay to Identify E. coli SecA ATPase Inhibitors; format: functional; conditions: 30 µM
# Sequence of Protein translocase subunit SecA (Escherichia coli (strain K12)) (P10408 whole entry): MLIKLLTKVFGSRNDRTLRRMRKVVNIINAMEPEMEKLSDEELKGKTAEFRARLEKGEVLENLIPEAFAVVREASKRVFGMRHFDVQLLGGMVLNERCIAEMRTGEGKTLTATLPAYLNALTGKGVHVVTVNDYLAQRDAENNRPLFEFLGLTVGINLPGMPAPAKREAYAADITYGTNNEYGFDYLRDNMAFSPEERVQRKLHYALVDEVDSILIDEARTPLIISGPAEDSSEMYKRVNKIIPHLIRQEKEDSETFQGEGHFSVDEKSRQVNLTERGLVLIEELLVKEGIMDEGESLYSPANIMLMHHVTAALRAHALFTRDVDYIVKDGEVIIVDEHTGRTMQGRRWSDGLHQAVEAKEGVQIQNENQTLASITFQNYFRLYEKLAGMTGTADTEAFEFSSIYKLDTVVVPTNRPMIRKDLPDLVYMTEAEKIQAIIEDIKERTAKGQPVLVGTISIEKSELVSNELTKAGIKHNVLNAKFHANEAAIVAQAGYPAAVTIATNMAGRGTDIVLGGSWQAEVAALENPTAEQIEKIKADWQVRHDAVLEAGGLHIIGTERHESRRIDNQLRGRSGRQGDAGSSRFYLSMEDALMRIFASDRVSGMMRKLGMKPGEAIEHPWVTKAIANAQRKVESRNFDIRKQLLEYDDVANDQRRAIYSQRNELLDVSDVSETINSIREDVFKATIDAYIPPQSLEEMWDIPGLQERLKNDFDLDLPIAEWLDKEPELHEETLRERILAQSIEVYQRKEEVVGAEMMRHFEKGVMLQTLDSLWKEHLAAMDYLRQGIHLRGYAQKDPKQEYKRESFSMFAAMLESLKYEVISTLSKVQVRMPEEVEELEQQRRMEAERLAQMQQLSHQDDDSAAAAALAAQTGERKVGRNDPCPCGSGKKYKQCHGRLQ
# [2] = target: T1, Ubiquitin-activating enzyme e1, putative (Leishmania donovani (strain BPK282A1)) (UniProt E9BSI1); test: Leishmania donovani Ubiquitin Activating Enzyme (LdE1); format: functional; conditions: 30 µM
# T1 sequence (whole entry): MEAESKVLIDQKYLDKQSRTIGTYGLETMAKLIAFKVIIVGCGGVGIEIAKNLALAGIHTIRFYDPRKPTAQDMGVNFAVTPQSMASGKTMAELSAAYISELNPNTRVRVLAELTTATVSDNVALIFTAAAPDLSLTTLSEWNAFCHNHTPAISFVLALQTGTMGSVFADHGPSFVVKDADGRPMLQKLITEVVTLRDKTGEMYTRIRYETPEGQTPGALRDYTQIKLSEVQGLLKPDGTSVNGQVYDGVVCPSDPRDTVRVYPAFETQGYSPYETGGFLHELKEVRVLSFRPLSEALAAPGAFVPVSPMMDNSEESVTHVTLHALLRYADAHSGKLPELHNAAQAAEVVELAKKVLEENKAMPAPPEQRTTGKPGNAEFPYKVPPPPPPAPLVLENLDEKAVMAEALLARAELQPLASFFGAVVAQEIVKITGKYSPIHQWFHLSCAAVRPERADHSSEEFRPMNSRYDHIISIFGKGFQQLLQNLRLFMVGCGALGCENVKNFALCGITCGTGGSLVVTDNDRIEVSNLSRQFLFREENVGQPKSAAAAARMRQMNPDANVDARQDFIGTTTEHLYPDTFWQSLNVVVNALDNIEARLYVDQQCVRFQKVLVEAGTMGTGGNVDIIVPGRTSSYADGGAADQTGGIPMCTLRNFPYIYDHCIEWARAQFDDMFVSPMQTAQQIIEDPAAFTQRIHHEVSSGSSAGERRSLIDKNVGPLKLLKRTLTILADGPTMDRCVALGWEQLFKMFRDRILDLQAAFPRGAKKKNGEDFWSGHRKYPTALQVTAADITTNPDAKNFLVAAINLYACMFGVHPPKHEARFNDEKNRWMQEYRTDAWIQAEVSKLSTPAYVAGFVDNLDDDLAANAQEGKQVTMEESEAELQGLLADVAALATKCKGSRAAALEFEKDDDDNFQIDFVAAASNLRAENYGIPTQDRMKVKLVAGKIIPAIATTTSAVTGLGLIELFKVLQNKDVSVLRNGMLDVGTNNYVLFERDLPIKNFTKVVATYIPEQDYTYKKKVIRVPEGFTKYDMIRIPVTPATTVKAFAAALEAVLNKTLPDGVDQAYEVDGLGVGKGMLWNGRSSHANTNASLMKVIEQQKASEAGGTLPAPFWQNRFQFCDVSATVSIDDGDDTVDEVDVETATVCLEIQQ
# [3] = target: AMP-activated protein kinase, AMPK (Homo sapiens) (UniProt P54646+O43741+P54619+Q9UGJ0+Q9Y478+Q13131+Q9UGI9); test: AMP-dependent Kinase enzyme assay. An in vitro enzyme assay that detects ADP turnover that is directly proportional to AMPK activity. This uses naive AMPK that is activated during the assay with MK-8722; format: functional; conditions: 30 µM
# [4] = target: Sialic acid-binding Ig-like lectin 9 (Homo sapiens) (UniProt Q9Y336); test: Hs-Siglec9 ALPHAscreen SOP 20170721; conditions: 10 µM
# Sequence of Sialic acid-binding Ig-like lectin 9 (Homo sapiens) (Q9Y336 whole entry): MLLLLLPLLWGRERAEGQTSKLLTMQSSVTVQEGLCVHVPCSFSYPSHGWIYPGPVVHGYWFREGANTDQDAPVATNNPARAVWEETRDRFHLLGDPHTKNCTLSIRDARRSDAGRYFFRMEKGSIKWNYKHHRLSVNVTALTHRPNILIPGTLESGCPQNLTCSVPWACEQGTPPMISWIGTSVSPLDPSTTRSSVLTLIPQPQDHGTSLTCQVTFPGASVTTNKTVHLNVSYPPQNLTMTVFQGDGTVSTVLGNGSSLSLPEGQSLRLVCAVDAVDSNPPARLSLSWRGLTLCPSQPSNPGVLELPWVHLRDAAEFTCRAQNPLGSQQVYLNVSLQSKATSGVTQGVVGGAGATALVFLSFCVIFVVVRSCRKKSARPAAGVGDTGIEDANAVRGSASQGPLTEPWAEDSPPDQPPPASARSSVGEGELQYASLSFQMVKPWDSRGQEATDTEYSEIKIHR
# Trypanosoma cruzi = test: Trypanosoma cruzi phosphomannomutase and mannose-1-phosphate guanylyltransferase assay; format: functional; conditions: 10 µM
# [5] = target: T2, Arginase-2, mitochondrial (Homo sapiens) (UniProt P78540); test: in vitro enzyme assay to detect the production of urea directly proportional to the activity of Arginase II; format: functional; conditions: 33.3 µM; also: in the data most compounds retested in dose-response had high values
# T2 sequence (whole entry): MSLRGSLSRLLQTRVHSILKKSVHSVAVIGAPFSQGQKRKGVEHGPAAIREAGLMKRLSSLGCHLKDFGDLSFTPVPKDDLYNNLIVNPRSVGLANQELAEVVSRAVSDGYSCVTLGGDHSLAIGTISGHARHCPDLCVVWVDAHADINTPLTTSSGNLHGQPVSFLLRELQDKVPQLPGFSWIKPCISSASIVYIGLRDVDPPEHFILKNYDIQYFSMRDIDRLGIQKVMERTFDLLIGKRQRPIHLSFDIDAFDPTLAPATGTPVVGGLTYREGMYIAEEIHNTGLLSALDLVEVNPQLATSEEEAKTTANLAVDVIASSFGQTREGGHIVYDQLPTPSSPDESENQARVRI
# [6] = target: T3, Proteasome subunit beta (Trypanosoma cruzi) (UniProt O96673); test: Trypanosoma cruzi proteasome chymotrypsin-like activity (TcProtChymo) assay.; also: in the data most compounds retested in dose-response had high values; format: functional; conditions: 9.37 µM
# T3 sequence (whole entry): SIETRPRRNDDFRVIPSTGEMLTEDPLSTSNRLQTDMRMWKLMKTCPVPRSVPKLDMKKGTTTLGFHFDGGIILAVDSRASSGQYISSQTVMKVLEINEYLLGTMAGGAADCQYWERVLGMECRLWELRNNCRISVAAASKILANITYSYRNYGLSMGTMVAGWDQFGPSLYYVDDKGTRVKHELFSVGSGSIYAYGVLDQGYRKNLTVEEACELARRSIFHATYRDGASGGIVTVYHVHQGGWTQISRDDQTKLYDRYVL
# Homo sapiens = species: Homo sapiens; test: To identify inhibition of the IFN signalling (Jak-Stat) pathway via expression of an eGFP reporter gene under the control of an IFN-stimulated response element (ISRE) containing MxA promoter.; format: functional; conditions: 30 µM
# [7] = target: T4, Tyrosyl-tRNA synthetase, putative (Trypanosoma cruzi (strain CL Brener)) (UniProt Q4DSP6); test: Trypanosoma cruzi tyrosyl tRNA synthetase (TcYRS) _High Tyrosine SOP; format: functional; conditions: 30 µM; also: in the data most compounds retested in dose-response had high values
# T4 sequence (whole entry): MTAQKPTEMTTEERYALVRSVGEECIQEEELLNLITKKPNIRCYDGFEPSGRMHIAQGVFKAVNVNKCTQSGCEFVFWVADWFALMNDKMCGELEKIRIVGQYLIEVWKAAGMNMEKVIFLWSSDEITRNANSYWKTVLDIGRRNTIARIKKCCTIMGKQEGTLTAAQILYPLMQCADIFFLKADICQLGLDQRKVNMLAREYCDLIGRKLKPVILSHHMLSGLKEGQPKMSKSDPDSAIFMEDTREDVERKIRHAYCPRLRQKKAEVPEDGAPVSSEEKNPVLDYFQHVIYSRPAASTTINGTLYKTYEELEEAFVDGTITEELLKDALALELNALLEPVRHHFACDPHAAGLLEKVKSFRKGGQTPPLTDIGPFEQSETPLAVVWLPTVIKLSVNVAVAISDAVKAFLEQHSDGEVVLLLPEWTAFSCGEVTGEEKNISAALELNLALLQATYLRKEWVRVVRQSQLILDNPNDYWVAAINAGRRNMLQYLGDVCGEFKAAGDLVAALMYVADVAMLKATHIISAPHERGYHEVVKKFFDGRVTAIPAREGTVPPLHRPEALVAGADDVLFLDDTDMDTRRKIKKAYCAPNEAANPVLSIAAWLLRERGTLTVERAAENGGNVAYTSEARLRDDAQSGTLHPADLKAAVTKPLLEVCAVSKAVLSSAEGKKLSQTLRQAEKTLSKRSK
# [8] = target: T4, Tyrosyl-tRNA synthetase, putative (Trypanosoma cruzi (strain CL Brener)); test: Trypanosoma cruzi tyrosyl tRNA synthetase (TcYRS) SOP; format: functional; conditions: 30 µM
# [9] = target: Chromo domain-containing protein 1 (Saccharomyces cerevisiae (strain ATCC 204508 / S288c) (Baker's yeast)) (UniProt P32657); test: ScCHD-1 Enzyme Inhibition Assay; format: functional; conditions: 30 µM; also: in the data most compounds retested in dose-response had high values
# Sequence of Chromo domain-containing protein 1 (Saccharomyces cerevisiae (strain ATCC 204508 / S288c) (Baker's yeast)) (P32657 whole entry, the tested form may be a part): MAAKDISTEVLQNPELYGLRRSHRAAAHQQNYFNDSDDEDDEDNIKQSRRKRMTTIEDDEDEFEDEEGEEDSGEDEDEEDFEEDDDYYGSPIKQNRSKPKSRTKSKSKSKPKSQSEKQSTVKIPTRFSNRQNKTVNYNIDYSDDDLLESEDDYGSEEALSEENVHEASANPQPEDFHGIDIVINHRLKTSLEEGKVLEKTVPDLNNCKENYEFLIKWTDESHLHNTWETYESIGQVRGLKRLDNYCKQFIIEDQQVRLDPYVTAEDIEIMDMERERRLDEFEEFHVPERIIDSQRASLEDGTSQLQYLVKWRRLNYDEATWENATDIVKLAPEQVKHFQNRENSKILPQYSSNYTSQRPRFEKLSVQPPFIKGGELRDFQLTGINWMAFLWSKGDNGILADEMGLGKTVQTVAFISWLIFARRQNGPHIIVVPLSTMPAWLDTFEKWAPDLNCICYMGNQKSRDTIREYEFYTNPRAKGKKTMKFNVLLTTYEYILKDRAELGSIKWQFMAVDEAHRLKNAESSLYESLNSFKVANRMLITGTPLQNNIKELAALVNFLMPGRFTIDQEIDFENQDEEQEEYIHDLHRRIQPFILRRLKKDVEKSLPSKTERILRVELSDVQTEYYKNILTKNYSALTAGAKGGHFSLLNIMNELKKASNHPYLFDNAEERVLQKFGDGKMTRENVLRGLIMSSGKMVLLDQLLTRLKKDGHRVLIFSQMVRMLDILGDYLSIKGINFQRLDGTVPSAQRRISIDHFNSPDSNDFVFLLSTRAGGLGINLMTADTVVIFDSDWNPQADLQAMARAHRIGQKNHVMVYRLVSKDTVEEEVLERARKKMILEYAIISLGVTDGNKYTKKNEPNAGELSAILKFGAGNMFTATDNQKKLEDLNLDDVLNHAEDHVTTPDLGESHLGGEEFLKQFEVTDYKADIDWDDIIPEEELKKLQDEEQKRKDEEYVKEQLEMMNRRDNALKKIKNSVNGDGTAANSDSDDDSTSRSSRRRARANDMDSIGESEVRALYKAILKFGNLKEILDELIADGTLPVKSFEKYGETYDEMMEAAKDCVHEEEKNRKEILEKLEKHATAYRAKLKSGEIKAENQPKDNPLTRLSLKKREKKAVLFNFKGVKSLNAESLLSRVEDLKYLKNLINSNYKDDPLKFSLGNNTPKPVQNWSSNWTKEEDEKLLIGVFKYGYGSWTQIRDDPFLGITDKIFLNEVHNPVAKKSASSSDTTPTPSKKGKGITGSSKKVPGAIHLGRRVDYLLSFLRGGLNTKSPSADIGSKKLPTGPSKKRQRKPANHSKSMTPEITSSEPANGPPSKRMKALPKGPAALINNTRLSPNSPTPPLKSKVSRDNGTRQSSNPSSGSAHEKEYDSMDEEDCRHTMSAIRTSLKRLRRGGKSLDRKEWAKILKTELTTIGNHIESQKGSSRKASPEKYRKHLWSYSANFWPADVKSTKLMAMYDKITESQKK
SMILES,Percent Effect [1],Percent Effect [2],Percent Effect [3],Percent Effect [4],Percent Effect (Trypanosoma cruzi),Percent Effect [5],Percent Effect [6],Percent Effect (Homo sapiens),Percent Effect [7],Percent Effect [8],Percent Effect [9]
N#Cc1c(F)cccc1N1CCN(S(=O)(=O)c2cccs2)CC1,-2.74%,-8.22%,3.3%,3.95%,3.33%,13.2%,8.16%,55.5%,-38.7%,-52.5%,48.5%
CN(C)c1ncc(CN2CCOC(C(=O)Nc3ccccc3)C2)cn1 (centres undefined),-0.531%,16%,2.21%,-8.34%,2.36%,71.6%,18.6%,23.5%,3.19%,14.1%,-7.74%
COC(=O)CCC(=O)N1CCc2[nH]nc(-c3ccc(F)c(F)c3)c2C1,-3.6%,0%,8.72%,-7.28%,-3.81%,1.24%,-3.35%,9.05%,2.15%,8.64%,-0.244%
CC1=N[C@@]2(CC[C@@H]3CN(S(=O)(=O)N(C)C)C[C@@H]32)C(=O)N1CC(C)C,1.29%,8.11%,2.53%,-13.6%,-6.75%,4.78%,13.3%,6.52%,5.41%,10.3%,-5.11%
O=C(NCCNc1ncccn1)C1CC(=O)N(CC(F)(F)F)C1 (centres undefined),-0.757%,16.2%,-5.02%,-3.51%,-7.26%,-4.81%,5.59%,16.5%,9.36%,13.6%,-6.16%
Cc1ccc(C(=O)NS(=O)(=O)c2cccc3cnccc23)c(=O)[nH]1,-5.08%,13.5%,-0.0909%,7.48%,0.65%,1.66%,6.64%,13%,6.93%,15.8%,2.35%
Cc1nc(C2CCCN2CCCS(=O)(=O)N(C)C)no1 (centres undefined),-4.22%,28.9%,-4.98%,-5.59%,2.26%,-0.383%,13.4%,10.9%,-5.39%,17.1%,-9.28%
Cn1ccnc1CN1CCN(CC(O)c2cccc(F)c2)CC1 (centres undefined),-1.52%,18.2%,-1.07%,4.38%,-0.49%,-1.9%,15.4%,-1.78%,6.67%,18.8%,-11.3%
CCc1nc(C2CCCN2CC(=O)Nc2c(C)n[nH]c2C)no1 (centres undefined),1.31%,-2.6%,-3.26%,6.7%,-5.62%,5.34%,3.38%,16.5%,1.94%,7.32%,-0.363%
CC(O)CN1CCN(C(=O)c2cn(-c3ccccc3Cl)nn2)CC1 (centres undefined),-1.74%,10.8%,-3.04%,16.5%,2.44%,5.71%,4.21%,-2.08%,3.23%,13.6%,-4.02%
COc1ccccc1N1CCC(CNCc2cccc(OC)c2OC)C1 (centres undefined),-3.66%,10.8%,-14.2%,3.03%,6.51%,-13.6%,7.75%,18.9%,13.3%,23.5%,-8.44%
Cn1cc(C2COC3(CCN(C(=O)Cn4cccn4)CC3)C2)cn1 (centres undefined),-2.57%,13.5%,-8.57%,-2.55%,2.25%,2.23%,24%,3.24%,4.32%,17.9%,2.16%
CC(O)CNC(=O)NCc1ccc(N2CCNC(=O)C2)cc1 (centres undefined),-3.56%,20.8%,-9.88%,10.6%,2.06%,-0.712%,4.73%,-4.97%,11.7%,21.9%,-11.2%
CCCn1c(C)cc(C(=O)CN2C(=O)c3ccccc3CS2(=O)=O)c1C,2.47%,-18.9%,-2.92%,7.94%,0%,1.91%,14.7%,21.2%,-10.1%,0%,8.3%
CCN1CC2(CC1=O)CN(Cc1cnn(C)c1)CCN(C(=O)C(C)C)C2 (centres undefined),-6.68%,5.41%,0.933%,-1.78%,-1.17%,-1.67%,7.52%,8.39%,7.92%,6.1%,2.63%
Cc1ccccc1C(=O)N1CCC(n2nnc3cc(F)ccc32)CC1,-4.02%,5.33%,12%,0.882%,-3.35%,1.17%,5.02%,7.34%,4.25%,11.5%,-5%
CCc1nc(CN(CC(N)=O)C(C)C)cs1,-2.67%,17.7%,0.603%,3.91%,1.23%,-1.14%,7.78%,7.33%,10.3%,21.5%,-2.93%
COc1ccc(CCC(=O)N2CCCC2Cn2cc(C)cn2)cc1F (centres undefined),-2.77%,0%,9.15%,2.46%,1.27%,4%,-2.67%,-9.57%,1.91%,2.35%,-12.9%
CS(=O)(=O)c1ccc(C(O)CN2CCC(c3ccn[nH]3)CC2)cc1 (centres undefined),-2.89%,15.2%,-2.45%,-1.3%,-2.17%,4.94%,5.32%,-11.8%,5.42%,16.5%,-6.15%
